Giardia killer = Giardia lamblia killing | Giardia lamblia trophozoite viability | activity change, % at 7.66 µM, hits read low | 0.15% of 340,000 active; in the data active = activity change below about -80%; inconclusive = between about -30% and that limit;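 also: parasites exposed to compound for two days anaerobically before the ATP read; % is scaled to controls: 0 for no effect and ±100 for the full control effect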
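Compounds were tested on trophozoites seeded at 100 cells/well and held 48 hrs at 37 deg C anaerobically. An ATP-based luminescent kit measured the remaining live cells.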
RORg inh = inhibitors of mouse ROR gamma transcriptional activity | P51450 | 5.4% of 310,000 active | Potency, µM (titrated, usually from 53.6 µM), for inactives: at the highest dose activity change, negative = inhibition, most hits filed as inhibitors | Drosophila S2 Gal4-RORgamma UAS-luciferase reporter, 20 h; also: potency is read from the fitted curve at half-maximal effect; % is scaled to controls: 0 for no effect and ±100 for the full control effect; nearly all actives have a fitted effect of over 60% in size
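Luciferase reporter read in Schneider cells carrying Gal4-RORγ (mouse) and UAS-Photinus luciferase; cells given compound 1 h before 700 uM copper sulfate induction, then incubated 20 h at ambient temperature.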
Gal4-VP16 FLuc = counter-screen for ROR gamma inhibitors: Gal4-VP16 reporter; Drosophila S2 Gal4-VP16 UAS-luciferase, luminescence, 20 h; Potency, µM (top dose mostly 53.6 µM), for inactives: top-dose activity, negative = inhibition, actives largely listed as inhibitors; 3.5% of 310,000 active; AID 2546;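 also: Gal4-VP16 expression switched on by copper sulfate through the metallothionein promoter; potency is read from the fitted curve at half-maximal effect; % is scaled to controls: 0 for no effect and ±100 for the full control effect; nearly all actives have a fitted effect of over 50% in size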
ERG Ets-DNA blk = inhibitors of human ERG Ets domain-DNA interaction; P11308; fluorescence polarization, His-ERG Ets domain / labelled DNA; Potency, µM (top dose mostly 76.9 µM), without a hit: at the highest dose FP activity, negative = inhibition, hits mostly inhibitors; 0.028% of 370,000 active; AID 624246; active = well fitted inhibition curve with a large enough effect in the polarisation, with a control signal flat; inconclusive = small, poorly fitted or top-dose-only effect, or effect the other way, or a change in a side signal; inactive = no such curve, though single readings can be large or run the other way; the % refers to the polarisation;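 also: polarization taken with two DNA probes labelled with fluorescein and Texas red; potency is read from the fitted curve at half-maximal effect; % of control where 0% means no effect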
Target sequence (P11308 whole entry, looked up, the tested form may be a part): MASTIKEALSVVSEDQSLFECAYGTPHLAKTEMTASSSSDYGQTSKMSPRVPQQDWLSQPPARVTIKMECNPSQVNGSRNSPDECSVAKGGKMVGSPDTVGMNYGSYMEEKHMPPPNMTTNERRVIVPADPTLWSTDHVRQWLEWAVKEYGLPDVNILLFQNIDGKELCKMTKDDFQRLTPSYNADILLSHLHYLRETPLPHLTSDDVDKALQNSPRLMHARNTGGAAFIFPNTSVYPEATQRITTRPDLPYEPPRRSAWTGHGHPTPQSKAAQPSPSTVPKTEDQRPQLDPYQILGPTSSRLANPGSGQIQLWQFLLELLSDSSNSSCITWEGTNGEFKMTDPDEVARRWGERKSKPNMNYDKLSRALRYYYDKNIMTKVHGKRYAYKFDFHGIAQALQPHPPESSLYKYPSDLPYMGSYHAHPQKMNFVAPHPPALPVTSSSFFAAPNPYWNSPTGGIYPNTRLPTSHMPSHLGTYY
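His-tagged ERG Ets domain (1 uM in the protein solution; 300mM KCl, 50mM Tris-HCl, 1mM EDTA, 1mM DTT, pH 7.5) received compound, then a probe mix of 5 nM fluorescein-DNA and 100nM Texas-615-DNA. Fluorescence polarization was read for both dyes.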
Integrin act MD = integrin-mediated muscular dystrophy alleviation activation; AID 624291; 0.064% of 350,000 active; alpha7betagal myoblasts, beta-gal FDG fluorescence, 48 h; Potency, µM (doses to about 38.3 µM), without a hit: at the top dose activation, usual class: activators;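 also: potency is read from the fitted curve at half-maximal effect; 100% = response of the positive control SU9516; nearly all actives have a fitted effect of over 60% in size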
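alpha7betagal+/- myoblasts (passage 13, 250/well) treated 48 h at 37C with compounds at 1:260 dilution of DMSO stock. Lysed, then beta-galactosidase activity read as FDG fluorescence (ex 480/em 540) after 30 min, with pre-read for autofluorescence.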
* hit, by the source's call; [ ] = remark or other dose. The sample as a whole holds a higher share of hits than the screen did. Unless noted, calls follow the shape of the dose curve; as a rule, active = well fitted curve in the direction sought with a large enough effect; inconclusive = small, poorly fitted or top-dose-only effect, or another doubt; inactive = no such curve, though single readings can be large; an effect the other way counts as inactive or inconclusive.

What do the screens show for `Cc1cc(-c2ccc(S(=O)(=O)Nc3ccc(Cl)cc3C)cc2)on1`?
ERG Ets-DNA blk: 5%

How did COc1ccccc1N1CCN(C(=O)CCNC(=O)c2ccco2)CC1 do in these assays?
Giardia killer: 3; ERG Ets-DNA blk: -9%; Integrin act MD: 7%

What do the screens show for `C[C@]12c3[nH]c4ccccc4c3CCN1C(=O)C(CC(=O)NCCCn1ccnc1)C[C@@H]2C(=O)N1CCCCC1` (some centres undefined)?
Giardia killer: 10; ERG Ets-DNA blk: 0%; Integrin act MD: 14%

What do the screens show for `CC(C(=O)N1CCc2ccccc21)N1CCN(S(=O)(=O)c2cccc(C(F)(F)F)c2)CC1` (centres undefined)?
Giardia killer: 7; ERG Ets-DNA blk: 3%; Integrin act MD: 6%

Results for CC(C)NC(=O)CN(Cc1ccc(F)cc1)C(=O)CCC(=O)Nc1nccs1 ?
Giardia killer: 0; RORg inh: -13%; Gal4-VP16 FLuc: -3%; ERG Ets-DNA blk: -2%; Integrin act MD: -12%

Results for c1ccc(CCn2cnc3ccccc32)cc1 ?
Giardia killer: 11; RORg inh: 13µM*; Gal4-VP16 FLuc: inconclusive; ERG Ets-DNA blk: 10%; Integrin act MD: -3%

How did COc1ccc(Cc2nnc(SCC(=O)NC3(C#N)CCCCC3)n2N)cc1 do in these assays?
Giardia killer: -30; ERG Ets-DNA blk: -2%; Integrin act MD: 6%

Results for COc1ccc(-c2nc(CSc3nc4ncccc4[nH]3)c(C)o2)cc1OC ?
ERG Ets-DNA blk: 2%

What do the screens show for `CCn1cc(C(=O)O)c(=O)c2cnc(N3CCN(C(=S)NC(=O)c4ccccc4)CC3)nc21`?
Giardia killer: -3; RORg inh: 2.5µM*; Gal4-VP16 FLuc: 1%; ERG Ets-DNA blk: 33%; Integrin act MD: 18%

How did CCCOc1ccc(-c2c(C(=O)N/N=C/c3ccc(OC)cc3)nnn2-c2nonc2N)cc1 do in these assays?
Giardia killer: -2; RORg inh: 16µM*; Gal4-VP16 FLuc: inconclusive; ERG Ets-DNA blk: 1%; Integrin act MD: 8%

How did CNc1c(-n2cc(C(=O)OC)c(C(=O)OC)c2C(=O)OC)c(=O)n(C)c(=O)n1C do in these assays?
Giardia killer: -2; RORg inh: 4%; Gal4-VP16 FLuc: 2%; ERG Ets-DNA blk: 5%; Integrin act MD: -16%

What do the screens show for `COc1ccc(C(=O)NC(=S)NC(C)C)cc1Br`?
Giardia killer: -11; RORg inh: 1.8µM*; Gal4-VP16 FLuc: 11µM*; ERG Ets-DNA blk: 2%; Integrin act MD: -28%

What do the screens show for `Cc1cc(NC(=O)NC(=O)c2ccc(F)cc2F)n[nH]1`?
Giardia killer: -15; RORg inh: 8.9µM*; Gal4-VP16 FLuc: inconclusive; ERG Ets-DNA blk: 13%; Integrin act MD: 23%

Results for COc1ccc(-c2cc(C)no2)cc1S(=O)(=O)NCC(C)c1ccccc1 (centres undefined) ?
Giardia killer: 14; RORg inh: 24%; Gal4-VP16 FLuc: 0%; ERG Ets-DNA blk: -8%; Integrin act MD: 13%

What do the screens show for `CC(C)OCCCNC(=S)NNC(=O)c1ccc(Cl)c(Cl)c1`?
Giardia killer: 6; RORg inh: 14µM*; Gal4-VP16 FLuc: inconclusive; ERG Ets-DNA blk: 5%; Integrin act MD: 22%

How did S=C1NCN(Cc2ccccc2)CN1 do in these assays?
Giardia killer: -3; RORg inh: 2%; Gal4-VP16 FLuc: 0%; ERG Ets-DNA blk: -6%; Integrin act MD: inconclusive

Results for CC(=O)Nc1cccc(C(=O)/C=C/c2ccc(/C=C/C(=O)c3cccc(NC(C)=O)c3)cc2)c1 ?
RORg inh: 10µM*; Gal4-VP16 FLuc: inconclusive

Results for O=C(N/N=C/c1cc([N+](=O)[O-])ccc1O)C1CCCCC1 ?
Giardia killer: 5; RORg inh: 0.5µM*; Gal4-VP16 FLuc: 2.5µM*; ERG Ets-DNA blk: -2%; Integrin act MD: 5%

What do the screens show for `CC(C)CC(=O)NC(=S)Nc1ccc(S(=O)(=O)NC(C)(C)C)cc1`?
Giardia killer: -3; RORg inh: inconclusive; Gal4-VP16 FLuc: inconclusive; ERG Ets-DNA blk: -8%; Integrin act MD: 16%

What do the screens show for `Cc1ccc(-c2nc(-c3ccccn3)no2)cc1[N+](=O)[O-]`?
Giardia killer: inconclusive; RORg inh: 10µM*; Gal4-VP16 FLuc: 6.3µM*; ERG Ets-DNA blk: -6%; Integrin act MD: -14%

What do the screens show for `Cc1oc(-c2ccccc2Cl)nc1CN1CCCC1c1ccc(F)cc1` (centres undefined)?
Giardia killer: 3; RORg inh: 11µM*; Gal4-VP16 FLuc: -11%; ERG Ets-DNA blk: -1%; Integrin act MD: 0%

How did Cc1nonc1OCCNCc1c(C(=O)N(C)C)nc2ccc(Cl)cn12 do in these assays?
Giardia killer: inconclusive; RORg inh: 3.2µM*; Gal4-VP16 FLuc: 2.8µM*; ERG Ets-DNA blk: -8%; Integrin act MD: -12%

Results for O=C=Nc1ccc(Cc2ccc(N=C=O)cc2)cc1 ?
RORg inh: 9%; Gal4-VP16 FLuc: -7%

Results for COc1cccc(NC(=O)CN(C)C(=O)c2cccnc2Nc2cccc(C(F)(F)F)c2)c1 ?
Giardia killer: 2; ERG Ets-DNA blk: 7%; Integrin act MD: -32%

Results for CC1(C)CC(n2c(=S)[nH]c3ccccc3c2=O)CCO1 (centres undefined) ?
Giardia killer: 8; RORg inh: 8.9µM*; Gal4-VP16 FLuc: 8.9µM*; ERG Ets-DNA blk: 2%; Integrin act MD: -19%

What do the screens show for `CCOC(=O)c1c(C)n(O)c2ccc(Cl)cc2c1=O`?
Giardia killer: 41; RORg inh: inconclusive; Gal4-VP16 FLuc: 16µM*; ERG Ets-DNA blk: 3%; Integrin act MD: 1%

Results for Cc1nnc(NC(=O)c2nc(SCc3ccccc3F)ncc2Cl)s1 ?
ERG Ets-DNA blk: -1%

Results for COc1cccc(S(=O)(=O)Nc2ccc(C(=O)N3CCCCCC3)cc2)c1 ?
Giardia killer: 18; RORg inh: 8.9µM*; Gal4-VP16 FLuc: 8.9µM*; ERG Ets-DNA blk: 6%; Integrin act MD: -14%

What do the screens show for `CSCC[C@H](NC(=O)[C@H](Cc1ccccc1)NC(=O)[C@H](Cc1cnc[nH]1)NC(=O)CNC(=O)[C@@H](NC(=O)[C@H](C)NC(=O)[C@H](Cc1c[nH]c2ccccc12)NC(=O)[C@H](CCC(N)=O)NC(=O)[C@@H]1CCCN1C(=O)[C@@H](NC(=O)[C@@H]1CCC(=O)N1)C(C)C)C(C)C)C(N)=O`?
RORg inh: 2%; Gal4-VP16 FLuc: 13%

How did O=C(NC(=S)Nc1ccc(N2CCOCC2)cc1)c1ccc(Cl)cc1 do in these assays?
Giardia killer: 8; RORg inh: 4µM*; Gal4-VP16 FLuc: 7.1µM*; ERG Ets-DNA blk: -6%; Integrin act MD: 17%
